Compound activity as filed in PubChem BioAssay.
Shown are actives, neighbours in structure and some others; about 4.1% of the full set was active somewhere.
DAX1 inh-1: inhibitors of DAX1 repression of SF-1 activated StAR promoter; inhibition, % at 6.8 µM; HEK293T StAR-luciferase reporter, SF-1/DAX-1 repression relief; actives 1.1% (n = 370,000); AID 652010;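 active = inhibition above the mean over all tested compounds plus 3 SD, cut at about 3.6% in these data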;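 also: higher inhibition means more luminescence from relief of DAX-1 repression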
ssDAF12 agonist: S. stercoralis DAF-12 activation, primary screen. actives 1% (n = 370,000). AID 652126. HEK293 ssDAF-12/GRIP1 lit1-tk-luc reporter, luminescence; % of 3 µM dafachronic acid response. activation, % at 6.8 µM;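 active = activation above the mean over all tested compounds plus 3 SD, cut at about 0.9% in these data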
hgDAF12 agonist: hgDAF-12 agonism, primary luciferase screen | actives 1.8% (n = 370,000) | activation, % at 6.8 µM | HEK293 GAL4-hgDAF12 UAS-luciferase reporter, agonist luminescence; normalized to butyrate control | AID 687014;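 active = activation above a cutoff set at the mean of all screened compounds plus 3 SD, cut at about 10% in these data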
hcDAF-12 act: activators of H. contortus DAF-12 nuclear receptor. HEK293 hcDAF-12 lit1-tk-luc reporter, luminescence; 0% DMSO, 100% Δ7-dafachronic acid. actives 1.4% (n = 370,000). AID 652067. activation, % at 6.8 µM;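 active = activation above the mean of all tested compounds plus 3 SD, cut at about 5.5% in these data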
DAX1 inh-2: inhibitors of human orphan nuclear receptor DAX1 (NR0B1). P51843. HEK293 Gal4-DAX1 luciferase reporter, luminescence. inhibition, % at 6.75 µM. actives 0.99% (n = 340,000);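 active = inhibition above the mean over all tested compounds plus 3 SD, cut at about 4.2% in these data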;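 also: inhibition shows as a rise in luminescence from relieved DAX1 repression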
Target sequence (P51843 207-470 limits assumed): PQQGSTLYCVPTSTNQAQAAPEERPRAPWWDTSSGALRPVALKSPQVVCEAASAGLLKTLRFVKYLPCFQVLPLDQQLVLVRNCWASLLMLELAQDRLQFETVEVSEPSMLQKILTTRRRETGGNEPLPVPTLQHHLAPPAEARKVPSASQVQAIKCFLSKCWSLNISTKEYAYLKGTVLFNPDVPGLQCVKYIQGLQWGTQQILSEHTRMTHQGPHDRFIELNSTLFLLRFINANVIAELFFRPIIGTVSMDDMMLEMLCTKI
DAX1 conf: NR0B1 (human) inhibition, confirmation | shares compounds with DAX1 inh-1 | HEK293T StAR-promoter luciferase reporter, SF-1/DAX-1 repression | inhibition, % at 6.8 µM | actives 87% (n = 2,400) | AID 652134;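 active = inhibition above the average of every tested compound plus 3 SD, cut at about 3.8% in these data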;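 also: active compounds raise luminescence by relieving repression of the StAR reporter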
SF1 AF2mut Luc: counter-screen for DAX1 inhibitors: nonselective inhibitors with SF-1 AF2 mutant. actives 78% (n = 2,400). inhibition, % at 6.8 µM. HEK293 StAR-luciferase, luminescence. shares compounds with DAX1 inh-1;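 active = inhibition above the mean of all tested compounds plus 3 SD, cut at about 3% in these data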
LXR ag: LXR-beta agonism as hcDAF-12 counter-screen; shares compounds with hcDAF-12 act; HEK293 Gal4-LXR tk-luc reporter, luminescence, 24 h; normalized: DMSO 0%, positive control 100%; activation, % at 6.8 µM; 3,400 tested, under 10 active; AID 743027;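 active = mean percent activation of the reporter above a cutoff set as the average over tested compounds plus their standard deviation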
hcDAF12 conf: confirmation of H. contortus DAF-12 agonists; shares compounds with hcDAF-12 act; HEK293 hcDAF-12 lit1-tk-luc reporter, luminescence; % of Δ7-dafachronic acid response; activation, % at 6.8 µM; actives 61% (n = 3,400);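 active = mean activation across triplicate tests above the threshold derived from the earlier primary screen, cut at about 5.5% in these data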
hgDAF12 ag: hgDAF-12 agonism, confirmation assay | shares compounds with hgDAF12 agonist | HEK293 GAL4-hgDAF12 luciferase reporter, agonist mode; percent of butyrate response | activation, % at 6.8 µM | actives 80% (n = 3,300) | AID 743050;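 active = mean activation over triplicate wells above the hit cutoff derived from the earlier primary screen, cut at about 11% in these data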
LXRb DAF12 ctr: LXR-beta agonism as DAF-12 counter-screen | activation, % at 6.8 µM | HEK293 Gal4-LXR luciferase reporter, 24 h | 3,300 tested, under 10 active | shares compounds with hgDAF12 agonist;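 active = mean activation of the triplicate above a set limit carried over from the primary screen, none filed active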
Of the large screens only hits and unclear results are named; the others gave an inactive call (follow-up assays come after a bar, where shown).

O=CN1CCN(C(=O)C2CCN(c3ncnc4c3sc3cccc(F)c34)CC2)CC1	none (no result: DAX1 inh-2)
CC(=O)Nc1cnc(-c2cc(C)c(O)c(C)c2)cn1	none (no result: DAX1 inh-2)
O=C(Cc1c[nH]c2ccccc12)Nc1ccc(Nc2cccnc2)c(-c2ccc(Cl)c(Cl)c2)c1	none (no result: DAX1 inh-2)
Cc1ccc(Cn2cc(CN3[C@H](C)COc4cc(Br)ccc4S3(=O)=O)nn2)cc1	none (no result: DAX1 inh-2)
O=C(Nc1ccc2c(c1)CCC2)Nc1ccccc1F	DAX1 inh-1 16.2, hgDAF12 agonist 16.3, hcDAF-12 act 8.6 | DAX1 conf 13.1 | SF1 AF2mut Luc 8.5 | LXR ag inactive | hcDAF12 conf 8.6 | hgDAF12 ag 21.8 | LXRb DAF12 ctr inactive
Cc1ccnc(NC(=O)/C=C/c2ccccc2[N+](=O)[O-])c1	DAX1 inh-1 5.0, ssDAF12 agonist 1.8, hgDAF12 agonist 21, hcDAF-12 act 9.3 (no result: DAX1 inh-2) | DAX1 conf 14 | SF1 AF2mut Luc 8.1 | LXR ag inactive | hcDAF12 conf 8.3 | hgDAF12 ag 20 | LXRb DAF12 ctr inactive
CC(=Nc1ccc(Cl)cc1N)c1c(O)cc(C)oc1=O	DAX1 inh-1 9.8, ssDAF12 agonist 1.6, hgDAF12 agonist 24, hcDAF-12 act 10 (no result: DAX1 inh-2) | DAX1 conf inactive | SF1 AF2mut Luc inactive | LXR ag inactive | hcDAF12 conf 5.6 | hgDAF12 ag 16 | LXRb DAF12 ctr inactive
COc1cccc(-c2cc(C(=O)N3CCCCCC3)no2)c1	DAX1 inh-1 9.6, hgDAF12 agonist 18.2, hcDAF-12 act 8.1 | DAX1 conf 17.5 | SF1 AF2mut Luc 7.3 | LXR ag inactive | hcDAF12 conf 6.7 | hgDAF12 ag 17.9 | LXRb DAF12 ctr inactive
O=C(Nc1ccc2c(c1)CCC2)c1ccccc1F	DAX1 inh-1 6.7, hgDAF12 agonist 20, hcDAF-12 act 15 | DAX1 conf 14 | SF1 AF2mut Luc 7.2 | LXR ag inactive | hcDAF12 conf 12 | hgDAF12 ag 21 | LXRb DAF12 ctr inactive
CC(=O)Nc1c(-c2ccc(F)cc2)nc2ncccn12	none (no result: DAX1 inh-2)
Cc1cc(C)n2c(Nc3ccc4c(c3)OCCO4)c(-c3ccc(C)o3)nc2n1	DAX1 inh-1 5.7, hgDAF12 agonist 13.4, hcDAF-12 act 6.9 | DAX1 conf inactive | SF1 AF2mut Luc inactive | LXR ag inactive | hcDAF12 conf inactive | hgDAF12 ag inactive | LXRb DAF12 ctr inactive
c1ccc(-c2nnc3n2N=C(c2ccc4ccccc4c2)CS3)cc1	none (no result: DAX1 inh-2)
O=C(/C=C/c1ccccc1)CC(=O)c1ccccc1O	DAX1 inh-1 4.5, hgDAF12 agonist 17.3, DAX1 inh-2 4.4 | DAX1 conf inactive | SF1 AF2mut Luc 4.0 | hgDAF12 ag inactive | LXRb DAF12 ctr inactive
Cn1c(=N)n(CC(=O)c2cccs2)c2ccccc21	DAX1 inh-1 6.0, hgDAF12 agonist 17.4, hcDAF-12 act 14.9 | DAX1 conf 4.3 | SF1 AF2mut Luc 4.0 | LXR ag inactive | hcDAF12 conf 9.5 | hgDAF12 ag 12.8 | LXRb DAF12 ctr inactive
Cc1ccc(O)c(-c2cc(C(=O)Nc3cccnc3)[nH]n2)c1	DAX1 inh-1 4.8, hgDAF12 agonist 19, DAX1 inh-2 7.0 | DAX1 conf 13 | SF1 AF2mut Luc 6.2 | hgDAF12 ag 13 | LXRb DAF12 ctr inactive
